Among the test systems are SK-MEL-2 melanoma; EKVX NSCLC; SN12C renal; UO-31 renal; TK-10 renal; ACHN renal; CAKI-1 renal; A498 renal; CCRF-CEM leukemia; MOLT-4 leukemia; SR leukemia; RPMI-8226 leukemia; OVCAR-8 ovarian; OVCAR-5 ovarian; OVCAR-4 ovarian; SK-OV-3 ovarian; IGROV1 ovarian; OVCAR-3 ovarian; HS 578T breast; NCI/ADR-RES ovarian.
Common to all, as to experiment: NCI-60 one-dose screen, 48 h (100 = growth as untreated, 0 = no growth, -100 = all killed)
Holding throughout (settings): 10 µM unless noted

About 83,000 compounds went through this panel and 20% of them were active in at least one assay; those are over-represented in the sample as a whole.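 Results are percent growth after 48 hours of single-concentration exposure. 100 means growth as in untreated cells, lower positive values show inhibition; negative values down to -100 show cell death.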 A number with no mark means an inactive call. Calls of active or inactive are those of the source. The calls were made as follows: active = growth percent below 10; inactive = the rest.

Consider `CC1(C)OC2C(CO)OC(n3ccc(=O)[nH]c3=O)C2O1` (stereo not drawn), for which the growth in the assay with SK-MEL-2 melanoma is 96.6%; with EKVX NSCLC, 104%; in the assay with SN12C renal, 90.1%; in the assay with UO-31 renal, 88%; in the assay on TK-10 renal, 87.2%; with ACHN renal it was 104%. The growth with CAKI-1 renal was 101%; with A498 renal it was 75.9%; in the assay on CCRF-CEM leukemia, 101%; in the assay on MOLT-4 leukemia it was 92.3%; in the assay on SR leukemia, 99.7%; in the assay on RPMI-8226 leukemia, 103%. The growth in the assay on OVCAR-8 ovarian was 91.8%; in the assay on OVCAR-5 ovarian, 104%; in the assay with OVCAR-4 ovarian, 115%; in the assay on SK-OV-3 ovarian it was 99.3%; in the assay on IGROV1 ovarian it was 101%; in the assay with OVCAR-3 ovarian it was 107%. For the same compound, the growth in the assay on HS 578T breast was 91.8%; with NCI/ADR-RES ovarian, 105%.

Turning to `Nc1cc(N)ncn1`, the growth in the assay with SK-MEL-2 melanoma was 113%; with EKVX NSCLC, 102%; in the assay on SN12C renal, 97.1%; with UO-31 renal, 94%; in the assay with TK-10 renal it was 102%; with ACHN renal, 102%. Moreover, the growth in the assay on CAKI-1 renal was 102%; in the assay on A498 renal it was 93.8%; with CCRF-CEM leukemia it was 99.2%; with MOLT-4 leukemia it was 93.5%; with SR leukemia, 93.9%; in the assay with RPMI-8226 leukemia it was 105%. For the same compound, the growth in the assay on OVCAR-8 ovarian is 116%; with OVCAR-5 ovarian it was 96.5%; in the assay with OVCAR-4 ovarian it was 99%; in the assay on SK-OV-3 ovarian it was 125%; with IGROV1 ovarian it was 101%; in the assay on OVCAR-3 ovarian, 112%. Also, the growth with HS 578T breast is 96.2%; with NCI/ADR-RES ovarian it was 97.6%.

With `CCOC(=O)C(COS(C)(=O)=O)(COS(C)(=O)=O)C(=O)OCC`, the growth in the assay on SK-MEL-2 melanoma was 114%; with EKVX NSCLC, 102%; in the assay on SN12C renal it was 104%; with UO-31 renal, 95.7%; in the assay with TK-10 renal, 111%; in the assay with ACHN renal, 103%. Moreover, the growth in the assay on CAKI-1 renal was 100%; in the assay with A498 renal, 97.5%; in the assay with CCRF-CEM leukemia, 105%; in the assay on MOLT-4 leukemia, 96.3%; with SR leukemia it was 90.9%; in the assay with RPMI-8226 leukemia it was 110%. Further, the growth is 103% in the assay on OVCAR-8 ovarian; 105% with OVCAR-5 ovarian; 107% in the assay with OVCAR-4 ovarian; 104% with SK-OV-3 ovarian; 104% in the assay with IGROV1 ovarian; 106% in the assay on OVCAR-3 ovarian. In addition, the growth in the assay with HS 578T breast is 104%; in the assay with NCI/ADR-RES ovarian, 103%.

For the compound `CSc1nsc(N)n1`, the growth with SK-MEL-2 melanoma is 94.2%; in the assay on EKVX NSCLC, 97.4%; in the assay with SN12C renal, 96%; in the assay with UO-31 renal it was 82.3%; in the assay on TK-10 renal, 101%; with ACHN renal, 107%. Besides, the growth in the assay on CAKI-1 renal was 97.2%; with A498 renal it was 87.5%; in the assay with CCRF-CEM leukemia it was 108%; in the assay on MOLT-4 leukemia it was 97.9%; in the assay with SR leukemia, 98.4%; with RPMI-8226 leukemia, 114%. Also, the growth with OVCAR-8 ovarian is 105%; in the assay with OVCAR-5 ovarian it was 107%; with OVCAR-4 ovarian, 104%; in the assay with SK-OV-3 ovarian, 105%; in the assay with IGROV1 ovarian, 97.6%; with OVCAR-3 ovarian, 110%. For the same compound, the figures for the growth in the assay on HS 578T breast and with NCI/ADR-RES ovarian were 90.7% and 101%, respectively.

With `Nc1cc2c(cc1Cl)C(=O)c1ccccc1C2=O`, the growth in the assay with SK-MEL-2 melanoma was 111%; in the assay with EKVX NSCLC it was 42.5%; in the assay on SN12C renal, 34%; in the assay on UO-31 renal it was -15% (active); in the assay on TK-10 renal, 33.8%; in the assay on ACHN renal, 3.29% (active). The growth in the assay with CAKI-1 renal was 41.5%; with A498 renal, 103%; in the assay on CCRF-CEM leukemia, 80.5%; with MOLT-4 leukemia, 85.8%; with SR leukemia it was 59.8%; with RPMI-8226 leukemia it was 51.1%. The growth with OVCAR-8 ovarian was 21.7%; in the assay with OVCAR-5 ovarian it was 58.5%; in the assay with OVCAR-4 ovarian, 9.39% (active); in the assay on SK-OV-3 ovarian it was 39.1%; with IGROV1 ovarian it was 35.5%; in the assay on OVCAR-3 ovarian it was 62.3%. In addition, the growth with NCI/ADR-RES ovarian is 24.1%.

As for `C=CCS(C)(=O)=O`, the growth in the assay on SK-MEL-2 melanoma was 100%; in the assay with EKVX NSCLC it was 91.3%; with SN12C renal it was 98.1%; in the assay on UO-31 renal, 90.3%; in the assay on TK-10 renal, 96.6%; in the assay with ACHN renal it was 102%. Moreover, the growth in the assay on CAKI-1 renal is 92.5%; with A498 renal it was 105%; with CCRF-CEM leukemia, 110%; in the assay on MOLT-4 leukemia, 109%; with SR leukemia it was 99.4%; in the assay with RPMI-8226 leukemia, 104%. Further, the growth is 95.4% in the assay on OVCAR-8 ovarian; 101% with OVCAR-5 ovarian; 113% in the assay with OVCAR-4 ovarian; 90.3% with SK-OV-3 ovarian; 112% in the assay with IGROV1 ovarian; 108% in the assay with OVCAR-3 ovarian. Besides, the growth in the assay on HS 578T breast is 89.2%; in the assay with NCI/ADR-RES ovarian, 104%.

On to `NCCCN1CCCC1=O`, for which the growth in the assay on SK-MEL-2 melanoma was 117%; with EKVX NSCLC it was 122%; with SN12C renal, 97.5%; in the assay with UO-31 renal, 95.7%; in the assay with TK-10 renal, 100%; in the assay on ACHN renal, 113%. Moreover, the growth with CAKI-1 renal is 109%; in the assay with A498 renal it was 103%; with CCRF-CEM leukemia it was 114%; in the assay with MOLT-4 leukemia, 97.1%; with SR leukemia, 88.2%; in the assay with RPMI-8226 leukemia, 107%. Besides, the growth was 97.5% in the assay on OVCAR-8 ovarian; 110% in the assay on OVCAR-5 ovarian; 111% in the assay with OVCAR-4 ovarian; 116% with SK-OV-3 ovarian; 104% in the assay with IGROV1 ovarian; 112% in the assay on OVCAR-3 ovarian. The values for the growth in the assay on HS 578T breast and with NCI/ADR-RES ovarian were 109% and 101%, respectively.

With `CCN(CC)c1ccc2nc3ccc(N=Nc4ccc(N(C)C)cc4)cc3[n+](-c3ccccc3)c2c1`, the growth in the assay with SK-MEL-2 melanoma was -37.1% (active); with EKVX NSCLC it was -75.2% (active); with SN12C renal it was -49.5% (active); with UO-31 renal, -55.1% (active); with TK-10 renal it was 5.74% (active); in the assay with ACHN renal it was -79.4% (active). Further, the growth was -27.8% (active) with CAKI-1 renal; -25.1% (active) in the assay on A498 renal; -21% (active) in the assay on CCRF-CEM leukemia; -20.1% (active) in the assay with MOLT-4 leukemia; -18.3% (active) in the assay on SR leukemia; -23.6% (active) in the assay with RPMI-8226 leukemia. Also, the growth in the assay on OVCAR-8 ovarian was 5.08% (active); in the assay with OVCAR-5 ovarian, -58.2% (active); with OVCAR-4 ovarian, -100% (active); in the assay with SK-OV-3 ovarian it was -8.27% (active); with IGROV1 ovarian, 14.5%; in the assay with OVCAR-3 ovarian, -30.6% (active). Further, the growth with NCI/ADR-RES ovarian was 0.224% (active).

For the origin of these results see PubChem BioAssay (NCI).
